# Results filed as inconclusive are left out. Activity calls are given as the source filed them. The calls were made as follows: active = hit-call score of the fitted dose curve at least 0.9, where 1 is the maximum; inconclusive = response in the unintended direction; inactive = score below 0.9.
# Tested on: frog Retinoid X Receptor beta (RXRb), gene 394278
# Assay: ATG_frRXRb_EcoTox2: Attagene TRANS-FACTORIAL EcoTox-2 HepG2 Assay for frog Retinoid X Receptor beta (RXRb)
# Description: ATG_EcoTox2 is a cell-based, multiplexed assay created by modifying the existing Attagene TRANS-FACTORIAL system to include a panel of nuclear receptors from some or all the following species: human (Homo sapiens), african clawed frog (Xenopus laevis), rainbow trout (Oncorhynchus mykiss), japanese medaka (Oryzias latipes), and zebrafish (Danio rerio). The ECOTOX2-FACTORIAL format uses HepG2, a human liver cell line, with measurements taken at 24 hours after chemical dosing in a 24-well plate. ATG_frRXRb_EcoTox2 is one of 29 assay components calculated in the ATG_EcoTox2 assay. It is designed to make measurements of mRNA induction, a form of inducible reporter, as detected with fluorescence intensity signals by Reverse transcription polymerase chain reaction (RT-PCR) and Capillary electrophoresis technology.The assay endpoint ATG_frRXRb_EcoTox2 was analyzed in the positive analysis fitting direction relative to DMSO as the negative control and baseline of activity. Using a type of inducible reporter, measures of mRNA for gain-of-signal activity can be used to understand the reporter gene at the transcription factor-level as they relate to the gene RXRb. Furthermore, this assay endpoint can be referred to as a primary readout, because this assay has produced multiple assay endpoints where this one serves a reporter gene function. To generalize the intended target to other relatable targets, this assay endpoint is annotated to the nuclear receptor intended target family, where the subfamily is non-steroidal.
# Human liver HepG2 cells are transiently transfected with multiple reporter transcription units (MRTUs) in 6-well plates using FuGene 6 reagent (Roche; 3 ml FuGene/1 mg DNA). The MRTU constructs are regulated by a cis-regulating element (promoter). Each RTU expresses a GAL4-UAS that regulates the transcription of a nearby target reporter gene sequence. A major difference between the CIS and TRANS system is that in CIS activities of endogenous TFs are measured, whereas the TRANS assay evaluates changes in activities of exogenous, chimeric NR-Gal4 proteins. […] At the end of 24 hour incubation, total RNA was isolated using TriZol reagent (Invitrogen). The isolated RNA is then reverse-transcribed using oligo(dT) primer and Mo-MLV reverse transcriptase (Invitrogen) with DNAse I (Ambion) treatment for 30 min. The one-tenth of the produced cDNA was amplified by PCR using Taq DNA polymerase (Invitrogen) and two reporter sequence-specific primers. The PCR products were fluorescently labeled by primer extension with 6-arboxyfluorescein (6-FAM) 5'-labeled reporter sequence-specific primer (2 min at 95 C, 20 s at 68 C and 10 min at 72 C) and these products were digested with 5U of HpaI (New England Biolabs) for 2h at 37 C. The fragments were purified using Qiaquick PCR columns (Qiagen), analyzed on an ABI 3130xL genetic analyzer (Applied Biosystems) with peak positions identified by using a set of X-rhodamine (ROX)-labeled MapMarker1000 molecular weight standards (BioVentures). The raw capillary electrophoresis data was processed using Attagraph software (Attagene).
Compound,outcome,AC50
CC(C)OC(=O)C(C)(C)Oc1ccc(C(=O)c2ccc(Cl)cc2)cc1,inactive,–
CC(c1cc2ccccc2s1)N(O)C(N)=O (centres undefined),inactive,–
C[C@]12C=CC(=O)C=C1CC[C@@H]1[C@@H]2C(=O)C[C@@]2(C)[C@H]1CC[C@]2(O)C(=O)CO,inactive,–
CC(C)(Oc1ccc(Cl)cc1)C(=O)O,inactive,–
Cc1cccc(Nc2cc(Cl)nc(SCC(=O)O)n2)c1C,–,23.8 µM (active)
C[C@@H]1C[C@H]2[C@@H]3CCC4=CC(=O)C=C[C@]4(C)[C@@]3(F)[C@@H](O)C[C@]2(C)[C@@]1(O)C(=O)COP(=O)(O)O,inactive,–
CN(CCOc1ccc(CC2SC(=O)NC2=O)cc1)c1ccccn1 (centres undefined),inactive,–
C=C(c1ccc(C(=O)O)cc1)c1cc2c(cc1C)C(C)(C)CCC2(C)C,–,0.00172 µM (active)
Cc1ccc(C)c(OCCCC(C)(C)C(=O)O)c1,inactive,–
